Data published in PubChem BioAssay AID952 (NMMLSC, 2007).
The campaign covered roughly 190,000 compounds. About 45 (0.02%) were called active. No stated cut-off is given here; in the data, active means inhibition above about 40%. Not all results are given here.

Biological target: Bcl-2-like protein 2 (Homo sapiens) (UniProt Q92843)
Experiment: Bcl-W/Bim complex disruptors – biochemical, multiplexed, bead-based flow cytometry, primary screen (AID 952);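 further: 0% = bound tracer without compound and 100% = peptide blocker; higher means less fluorescent Bim peptide bound to Bcl-W beads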
Conditions: Bim peptide-Bcl-W binding, at 10 µM, hits give high values

Sequence of Bcl-2-like protein 2 (Homo sapiens) (Q92843 whole entry, looked up): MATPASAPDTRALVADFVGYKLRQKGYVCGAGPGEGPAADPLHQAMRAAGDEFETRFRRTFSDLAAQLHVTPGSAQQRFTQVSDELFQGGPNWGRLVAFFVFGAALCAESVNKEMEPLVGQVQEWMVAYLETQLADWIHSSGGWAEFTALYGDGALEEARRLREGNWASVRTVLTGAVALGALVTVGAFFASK

inhibition, inactive:
C/C(=N/Nc1ccc(Cl)cc1)c1cnnc(-c2ccccc2)n1 -1%
O=C(O)/C=C/C(=O)NNc1ccc([N+](=O)[O-])cc1 5%
CCOC(=O)c1cccc(NC(=O)CCOc2ccccc2)c1 -1%
O=C(Cn1nnc2ccccc2c1=O)NCc1ccc(Cl)cc1 -1%
CSc1nc2ccccc2c(=O)n1Cc1ccc(F)cc1 0%
COc1ccc(NC(=S)NCC2CCN(c3ccc(OC)cc3)C2)cc1 (centres undefined) 0%
CCOc1ccc(N2C(=O)/C(=C/c3ccc(C)o3)N(C)C2=S)cc1 4%
O=c1[nH]n2c(-c3ccccc3)nc(O)c2c2ccccc12 -1%
COc1ccc(C(C(=O)NC2CCCCC2)N(C(=O)CCl)c2ccccc2Cl)cc1 (centres undefined) 0%
OC(CNCc1ccc(Cl)c(Cl)c1)c1ccccc1 (centres undefined) 0%
O=C(COc1ccc(Cl)cc1[N+](=O)[O-])N1CCCCC1 3%
Cc1nccn1CC(=O)N/N=C/c1ccc(O)c(O)c1 -5%
CN(Cc1nc2ccc(F)cc2[nH]1)Cc1nc(CC2CC2)no1 -6%
Nc1nnc(SCC(=O)OCc2ccc(Cl)c(Cl)c2)s1 3%
CN(C)CCOc1cccc(Br)c1 -3%
Clc1cc(-c2ccc(/C=N/n3cnnc3)o2)ccc1Br 0%
CCC(=O)N(Cc1cc2ccccc2[nH]c1=O)c1ccc(OC)cc1 0%
CCOC(=O)c1cnc2c(c(C)nn2CC)c1Cl -1%
CN(C)/N=C/c1cn(-c2ccccc2)nc1-c1cccnc1 1%
Cc1cc(C)n(-c2ccc(C(=O)O)cc2[N+](=O)[O-])n1 0%
CCCCNC(=O)C1CCC(CNS(=O)(=O)c2ccc(NC(C)=O)cc2)CC1 (centres undefined) 1%
C=CCn1c(=NC(=O)c2cccs2)sc2cc(NC(C)=O)ccc21 0%
O=C(NNC(=S)NCc1ccccc1)c1ccc(OC(F)F)cc1 1%
CC(=O)c1cccc(-n2nnnc2SCC(=O)NNC(=O)C2CCCCC2)c1 0%
CC(=O)c1cc(C#N)c(SCC(=O)Nc2nccs2)nc1C -1%
COCCNC(=O)c1ccc(-n2c(SCc3cccnc3)nc3ccccc3c2=O)cc1 -4%
CCCCN(CC)CCNC(=O)CCNC(=O)Cn1ccc2ccccc2c1=O -2%
CCN(CC(=O)NCc1cccs1)S(=O)(=O)c1ccc(NC(C)=O)cc1 0%
CN(CCC1CCOCC1)Cc1cn[nH]c1-c1ccc(-c2ccccc2)cc1 -1%
